Assay: probe aInhba binding on compound microarray – biochemical, small-molecule microarray, 635/667 nm fluorescence, primary screen (AID 1148);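 further: score merges 667nm spot fluorescence with signal-to-noise for antibody binding to printed compounds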
Settings: higher = more signal

Compound	composite z-score
C=CCN1C(=O)[C@@]2(Cc3ccccc31)N=C(c1ccc(OCCCO)cc1)O[C@H]2c1ccccc1	0.195
[N-]=[N+]=Nc1ccccc1[C@@H]1OC(c2ccc(OCCCO)cc2)=N[C@]1(CCS(=O)(=O)c1ccccc1)C(N)=O	0.207
CN(C)C(=O)[C@@]1(CCS(=O)(=O)c2ccccc2)COC(c2ccc(OCCCO)cc2)=N1	0.0589
CCOC(=O)C[C@H]1[C@H](OC(=O)c2cc3ccccc3oc2=O)[C@@H](NC(=O)c2ccccc2)c2cc(OCCCO)ccc2N1C(=O)c1ccc2ccccc2n1	-0.0405
C=CCOC(=O)[C@H]1[C@@H]2C(=O)O[C@@H](c3ccccc3)[C@@H](c3ccccc3)N2[C@@H](c2ccc(OCCOC(=O)[C@H]3C[C@H]4C(=O)N[C@@H](CCCCNC(C)=O)C(=O)N4[C@H]3c3cccc(OCCO)c3)cc2)[C@]12C(=O)Nc1ccccc12	-0.21
CC(C)C(CO)N1C(=O)[C@@H]2C3C(=O)OCCC/C=C\[C@H]3OC23C=CCN(CCN2CCOCC2)C(=O)[C@@H]13 (some centres undefined)	-0.251
O=C(NCCN1CCOCC1)C1N=C(c2ccc(OCCCO)cc2)N(c2ccccc2)O1 (centres undefined)	0.0219
COC(=O)[C@@]1(Cc2ccccc2)[C@H]2c3cc(C(=O)N4CCCC4)n(Cc4ccc(S(C)(=O)=O)cc4)c3C[C@H]2CN1C(=O)c1ccccc1	0.401
O=C1[C@@]23C=C(Br)[C@H](C[C@@H]2CCOC3)[C@@]12CO2	0.0792
O=C(c1ccccc1)N1C(=O)[C@]2(COC(c3ccc(OCCCO)cc3)=N2)Cc2ccccc21	0.249
Cc1nc2cc(Br)ccc2c(=O)o1	0.0319
CCCCC(CC)C(O)C1C=CC2C(=O)N(Cc3ccccc3)C(=O)C2N1n1cnnc1 (centres undefined)	-0.166
CC(C)C(O)C1C=CC2C(=O)NC(=O)C2N1Nc1ccc(Cl)cc1Cl (centres undefined)	-0.0791
COCCOC(=O)N1C(=O)[C@@]2(c3ccccc31)[C@H](c1ccc(O)cc1)N1[C@H](c3ccccc3)[C@H](c3ccccc3)OC(=O)[C@H]1[C@@H]2C(=O)Nc1nc2ccccc2s1	0.225
CC(C)C(=C=CC[C@@H](O)c1ccc(OCCO)cc1)C[C@@H](O)COCc1ccccc1	-0.0762
O=C1C2C=CC(C(O)Cc3ccccc3)N(n3cnnc3)C2C(=O)N1Cc1ccccc1 (centres undefined)	-0.0118
COCCOC(=O)N1C(=O)[C@@]2(c3cc(C#Cc4ccc(OC)cc4)ccc31)[C@H](c1ccc(O)cc1)N1[C@H](c3ccccc3)[C@H](c3ccccc3)OC(=O)[C@H]1[C@@H]2C(=O)N1CCc2cc(OC)c(OC)cc2C1	0.0317
COc1cc2c(cc1O)C(C1CC1)N(Cc1sc3ccccc3c1Cl)CC2 (centres undefined)	-0.024
CC(C)C(=C=CC[C@H](O)c1ccc(OCCO)cc1)CCO	-0.179
CC(=O)NCCCC[C@@H]1NC(=O)[C@@H]2C[C@H](C(=O)NCCCCCNC(=O)CS)[C@H](c3cccc(OCCO)c3)N2C1=O	-0.101
NC(=O)NCC#Cc1ccc2c(c1)[C@]1(C(=O)N2)[C@H](c2ccc(O)cc2)N2[C@H](c3ccccc3)[C@H](c3ccccc3)OC(=O)[C@H]2[C@@H]1C(=O)O	-0.299
COc1cc(Br)cc(C(O)C2C=CC3C(=O)N(C)C(=O)C3N2N2CCCCC2)c1OC (centres undefined)	-0.016
COc1ccc(CCNC(=O)[C@@H]2c3ccccc3C(=O)N(Cc3ccccc3Cl)[C@H]2c2ccc(CO)cc2)cc1	-0.0645
CCCCN1CC=CC23O[C@@H]4C=CCCOC(=O)C4[C@H]2C(=O)N(CCCCCCO)[C@@H]3C1=O (some centres undefined)	-0.208
CCOC(=O)C[C@H]1[C@H](OC(=O)c2ccc(C(=O)c3ccccc3)cc2)[C@@H](NC(=O)c2ccccc2)c2cc(OCCCO)ccc2N1C(=O)c1ccc2ccccc2n1	-0.0468
C=CCOC(=O)[C@H]1[C@@H]2C(=O)O[C@@H](c3ccccc3)[C@@H](c3ccccc3)N2[C@@H](c2ccc(OCCOC(=O)[C@H]3C[C@H]4C(=O)N[C@@H](CCCC[N+](C)(C)C)C(=O)N4[C@H]3c3ccc(O)cc3)cc2)[C@]12C(=O)Nc1ccc(I)cc12	0.0759
CC(CO)N1C(=O)[C@@H]2C3C(=O)OCCC/C=C\[C@H]3OC23C=CCN(C(C)(C)C)C(=O)[C@@H]13 (some centres undefined)	-0.128
CC1CC/C=C\[C@H]2OC34C=CCN(C(C)(C)C)C(=O)[C@H]3N(C(C)CO)C(=O)[C@@H]4C2C(=O)O1 (some centres undefined)	-0.128
COc1ccc(C#Cc2ccc3c(c2)[C@]2(C(=O)N3)[C@H](C(=O)Nc3nc4ccccc4s3)[C@H]3C(=O)O[C@H](c4ccccc4)[C@H](c4ccccc4)N3[C@@H]2c2ccc(O)cc2)cc1	1.43

Reference: PubChem BioAssay
